In PubChem BioAssay (NCI):
About 83,000 compounds went through this panel and 20% of them were active in at least one assay; those are over-represented in the sample as a whole.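 96-well plates, one dose, 48 hours. Percent growth reported; active if below 10.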 Active and inactive are the calls of the source.

system: MDA-MB-468 breast; assay: NCI-60 one-dose screen, 48 h (100 = growth as untreated, 0 = no growth, -100 = all killed); details: 10 µM unless noted

SMILES	growth
CCOC(=O)c1c(NC(=O)c2ccc(F)cc2F)sc2c1CCC(=O)C2	95.2% (inactive)
CC1(C)NCCC[C@]2(C)[C@H]3CC=C4[C@@H]5C[C@](C)(COC(=O)c6ccccc6C(=O)O)CC[C@]5(C)CC[C@@]4(C)[C@]3(C)CC[C@@H]12	29.5% (inactive)
C1Cc2onc(-c3noc4c3CCC4)c2C1	110% (inactive)
CCNC(=O)Oc1ccc(/C(=C(/CC)Cc2ccccc2)c2ccc(OCCN3CCOCC3)cc2)cc1	46.1% (inactive)
C[C@]12CC[C@@H]3c4cc(O)c(O)cc4CC[C@H]3[C@@H]1CC[C@@H]2O	72.1% (inactive)
O=C(CC(NC(=O)OCc1ccccc1)C(=O)OCc1ccccc1)OCc1ccccc1 (stereo not given)	112% (inactive)
O=C(Nc1ccc(Cl)cc1F)c1cc(Br)ccc1O	0.453% (active)
N#Cc1ccc(C(=O)CSc2nccc(Nc3ccc(C(=O)O)cc3)n2)cc1	101% (inactive)
CC(C)NC(=O)OCc1c(COC(=O)NC(C)C)c(-c2ccc(Cl)c(Cl)c2)n2c1SCC2	-73.9% (active)
O=C(Nc1cccc(Cl)c1)Nc1cc(C(F)(F)F)ccc1Cl	1.29% (active)
COC(=O)c1ccc(NC(=O)CSc2nc3ccccc3c(=O)n2-c2ccccc2)cc1	104% (inactive)
C/C(=N\Nc1ccc([N+](=O)[O-])cc1[N+](=O)[O-])c1ccc(Br)cc1	108% (inactive)
C/C=C/C/C=C/[C@H](C)C[C@H](O)[C@@H]1C[C@@H]2O[C@H]2/C=C/[C@H](O)[C@@H](O)/C=C/C[C@H](C)CC(=O)O1	99.5% (inactive)
COc1ccc(CC2c3cc(OC)c(OC)cc3CC[N+]2(C)CCC(=O)OCCCCCOC(=O)CC[N+]2(C)CCc3cc(OC)c(OC)cc3C2Cc2ccc(OC)c(OC)c2)cc1OC (stereo not given)	88.3% (inactive)
COc1ccc(/C(C)=C(\c2ccc(OCCN3CCCCCC3)cc2)c2ccc(OC(=O)c3ccccc3)cc2)cc1	61.3% (inactive)
COc1ccc(-c2nc(-c3nc4ccc(C)cc4[nH]3)c3ccccn23)cc1	45.4% (inactive)
O=[N+]([O-])c1ccc(-c2ncc(-c3ccc(Br)cc3)o2)cc1	102% (inactive)
Clc1cc(Cl)cc(N2N=C(c3cccc(Nc4ccncc4)c3)CC2c2ccc(Br)cc2)c1 (stereo not given)	44.9% (inactive)
CCCNC(=O)Oc1ccc(/C(=C(\C)c2ccccc2)c2ccc(OCCN3CCCCC3)cc2)cc1	73.6% (inactive)
NC1[C@H]2CN(c3cnc(C(=O)Nc4cc(F)cc5cccnc45)cn3)C[C@@H]12 (stereo not given in full)	3.36% (active)

SMILES	growth
COc1ccccc1/C=C1\COc2ccc(O)c(O)c2C1=O	12.6% (inactive)
COc1ccc(/C=C/C(=O)c2c(O)c(C)c(O)c3c2OC2=CC(O)=C(C(C)=O)C(=O)[C@]23C)cc1	-40.1% (active)
Cc1ccc(OCCCCCCNCCO)c(C)c1	-15.9% (active)
O=C(c1ccccc1)c1ccccc1Cl	110% (inactive)
Oc1[nH]c2ccccc2c1/C=c1/ccc2c(c1)N=C(c1cc(F)cc(F)c1)N=2	20.6% (inactive)
Nc1cccc2c1CN(C1CCC(=O)NC1=O)C2=O (stereo not given)	84% (inactive)
CCN(CC)S(=O)(=O)c1ccc(NC(=O)CSc2nnc(C)n2-c2ccccc2)cc1	90.6% (inactive)
O=C(CCl)Nc1cc(O)c2c(c1)C(=O)c1cccc(O)c1C2=O	-55.1% (active)
CC1=C(C(=O)Nc2ccc(F)cc2)C(c2ccccc2)C2=C(CC(C)(C)CC2=O)N1 (stereo not given)	67.7% (inactive)
Clc1nc(-c2ccccn2)nc2sc3c(c12)CCCCCC3	-84.3% (active)
O=C1NC(=C(Cl)Cl)/C(=N/S(=O)(=O)NCCc2c[nH]c3ccccc23)N1	-3.27% (active)
Cc1cc(=NO)cc(C)n1O	98.1% (inactive)
COc1cc2ncnc(Nc3ccc(F)c(Cl)c3)c2cc1NC(=O)/C=C/CN1CCCCC1	-82.2% (active)
COC(=O)c1c(C)[nH]c(/C=C2\N=C(c3ccc[nH]3)C=C2OC)c1C	-69.4% (active)
C1=NCCc2ccccc21	109% (inactive)
CC(C)C1C2=C(NCCN1C(=O)c1ccncc1)C(C)(C)N(Cc1ccccc1)C2=O (stereo not given)	110% (inactive)
O=c1[nH]nc(SC2CCCCC2)c(=O)[nH]1	116% (inactive)
CCOC(=O)c1c(Cl)c2c(n1Cc1ccccc1)-c1oncc1CCC2	56% (inactive)
COc1ccc(-c2cc(-c3ccccc3)nc(NCCNc3ccnc4cc(Cl)ccc34)n2)cc1	-73.7% (active)
NC(CSC(c1ccccc1)(c1ccccc1)c1cccc2ccccc12)C(=O)O (stereo not given)	86% (inactive)
